PAD4 FP inh = inhibitors of human PAD4. Q9UM07. recombinant PAD4, RCA probe fluorescence polarization. inhibition, % at 6.36 µM. 330,000 tested, 0.41% active. AID 485272;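 active means percent inhibition above a cutoff equal to the mean of all tested compounds plus 3 SD, cut at about 15% in these data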;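 further: 0% = PAD4 with RCA probe and DMSO and 100% = probe without PAD4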
Target sequence (Q9UM07 whole entry, looked up): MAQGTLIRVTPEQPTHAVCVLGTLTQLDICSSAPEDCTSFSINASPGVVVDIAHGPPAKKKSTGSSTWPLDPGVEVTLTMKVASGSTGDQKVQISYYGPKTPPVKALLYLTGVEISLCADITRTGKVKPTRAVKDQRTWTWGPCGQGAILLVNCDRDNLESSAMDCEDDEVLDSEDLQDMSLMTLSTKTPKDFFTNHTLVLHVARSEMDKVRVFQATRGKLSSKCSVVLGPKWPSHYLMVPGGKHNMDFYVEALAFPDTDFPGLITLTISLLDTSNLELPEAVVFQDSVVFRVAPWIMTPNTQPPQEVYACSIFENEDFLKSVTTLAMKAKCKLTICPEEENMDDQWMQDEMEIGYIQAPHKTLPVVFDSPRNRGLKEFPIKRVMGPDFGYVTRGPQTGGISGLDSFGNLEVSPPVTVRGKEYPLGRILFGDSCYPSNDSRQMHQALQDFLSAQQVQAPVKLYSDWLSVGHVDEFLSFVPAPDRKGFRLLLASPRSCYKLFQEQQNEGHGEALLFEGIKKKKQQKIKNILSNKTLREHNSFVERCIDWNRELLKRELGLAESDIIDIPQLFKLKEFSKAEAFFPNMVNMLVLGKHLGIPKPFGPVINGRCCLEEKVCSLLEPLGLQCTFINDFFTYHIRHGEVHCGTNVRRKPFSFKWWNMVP
SIAE inh = inhibitors of human sialic acid acetylesterase SIAE | Q9HAT2 | SIAE FP-Rh probe binding, fluorescence polarization | inhibition, % at 9.66 µM | 370,000 tested, 0.69% active | AID 1053197;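 active means inhibition above a cutoff: mean of compounds within the control limits plus 3 SD of those, cut at about 17% in these data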;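 further: 0% = plate median of compound wells and 100% = probe without SIAE protein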
TCR CD3 inh = blocks the human TCR-CD3 interaction. TAMRA-labeled TCR probe fluorescence, biochemical. inhibition, % at 9.4 µM. 360,000 tested, 0.37% active. AID 651800; in the data active means inhibition above about 19%;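 further: recombinant mutant TCR 2C K166C tagged with TAMRA read by polarization; 0% = receptor in buffer alone and 100% = receptor with positive control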
PME-1 inh = blocks human protein phosphatase methylesterase 1 | Q9Y570 | recombinant PME-1, FP-Rh probe fluorescence polarization | inhibition, % at 5.9 µM | 320,000 tested, 0.53% active;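 active means inhibition above the campaign mean of all compounds plus 3 SD, cut at about 26% in these data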;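 further: competitive labeling of PME-1 active site by serine hydrolase directed probe; 0% = PME-1 with DMSO and 100% = wells lacking PME-1 enzyme; inhibitors block probe labeling so polarization falls and inhibition rises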
Fam108B counter = counter-screen for RBBP9 inhibitors: inhibitors of mouse Fam108B; recombinant Fam108B, FP-Rh probe fluorescence polarization; inhibition, % at 9.51 µM; 300,000 tested, 0.33% active; AID 1947;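 active means inhibition above the screen mean inhibition plus 3 SD, computed separately per campaign, cut at about 18% in these data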;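 further: inhibitors lower polarization as less probe binds the enzyme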
PRMT1 inh = blocks human protein arginine methyltransferase 1; recombinant PRMT1, activity-based probe fluorescence polarization; inhibition, % at 2.79 µM; 370,000 tested, 1.3% active; AID 652257;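 active means inhibition above about 21% made by adding two undisclosed values, limit read from the data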
PRMT1 inh conf = PRMT1 (human) inhibition, FP confirmation; shares compounds with PRMT1 inh; recombinant His-PRMT1, activity-based probe fluorescence polarization; inhibition, % at 2.79 µM; 3,300 tested, 42% active;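 active means mean inhibition across replicates above the hit cutoff derived for the earlier primary screen, cut at about 22% in these data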
Starred values were filed as active, the others as inactive; x = not tested or not shown. The list is not random: actives were taken first. Their share in the collection is about 2.6%.

SMILES	PAD4 FP inh	SIAE inh	TCR CD3 inh	PME-1 inh	Fam108B counter	PRMT1 inh	PRMT1 inh conf
CCCC1CCC2(CC1)CCC2OC(=S)Nc1ccccc1C(F)(F)F (centres undefined)	x	4	x	x	x	-3	x
COC(=O)c1cccc(-n2c(CCC(=O)O)ccc2-c2cccs2)c1	-7	10	7	-3	0	40*	16
O=C(CCS(=O)(=O)c1cccs1)Nc1ccc(C(=O)NCc2ccccc2)cc1	-1	-3	-4	5	5	2	x
COc1ccc(CCNC(=O)c2ccc(-c3ccc([N+](=O)[O-])cc3Cl)o2)cc1	-4	1	3	14	7	28*	1
O=C1NC(=S)CN1c1ccccc1	5	4	5	5	-1	65*	60*
COc1cccc(-c2nc(=S)c3c(n2Cc2ccco2)CCCC3)c1	-1	-10	-4	-8	-2	26*	1
CCc1cc2c(=O)n(Cc3ccco3)c(SCC(=O)N3CCCc4ccccc43)nc2s1	-6	-1	-1	-4	1	46*	10
O=C1/C(=C/c2ccco2)Oc2c1ccc(O)c2CN1CCCCC1	-1	4	-1	-22	2	35*	47*
Cc1nc2ccc(S(=O)(=O)NC(CC(C)C)C(=O)O)cc2s1 (centres undefined)	3	2	4	-4	-2	35*	3
COC(=O)c1ccc(CN2CC3CC(c4ccccc4)N4CCCC34C2=O)cc1 (centres undefined)	x	1	x	x	x	0	x
NC(=O)C1CCN(C2CC(=O)N(c3ccc(F)c(Cl)c3)C2=O)CC1 (centres undefined)	3	-4	3	-4	2	30*	9
O=C(COc1ccccc1F)OCC(=O)c1ccc([N+](=O)[O-])cc1	-8	6	6	x	x	46*	34*
CC(CCN1CCC(C(O)(c2ccccc2)c2ccccc2)CC1)Oc1ccc(C#N)cc1F (centres undefined)	x	2	x	x	x	-3	x
COc1cccc(C2NC(CC(C)C)(C(=O)O)C3C(=O)N(Cc4ccccc4)C(=O)C23)c1O (centres undefined)	2	6	1	-2	4	-1	x
O=S1(=O)c2ccc(N3CCCC3)cc2Oc2ccccc2CN1Cc1cn(Cc2ccc(Cl)cc2)nn1	x	4	x	x	x	1	x
Cc1cc(N)c(NC2=CC(=O)CC(C)(C)C2)cc1C	-4	1	-4	-1	-5	27*	-1
COC(=O)[C@H]1C[C@@]2(C3C=CC=C3)c3ccccc3N[C@H]2N1	x	-3	x	x	x	3	x
N#Cc1ccccc1NCCCN1CCC(C(O)(c2ccccc2)c2ccccc2)CC1	x	-4	x	x	x	-5	x
COc1ccc(NC(=O)c2cccc(-c3ccc(O)cc3)c2)cn1	-19	-8	-5	-9	-4	41*	17
CC(=O)N(c1ccc2oc(=O)sc2c1)S(=O)(=O)c1ccc(C(=O)O)cc1	12	-13	5	4	2	91*	80*
O=C1CC(Nc2ccc(N3CCOCC3)cc2)C(=O)N1c1ccccc1 (centres undefined)	7	x	x	-3	-4	x	x
CCOC(=O)C1=C(Cc2ccc(C)cc2)C(=O)c2ccccc2C1=O	-44	-4	-15	7	5	92*	27*
CCC1c2ccc(C)n2CCN1C(=O)Nc1ccccc1C(=O)OC (centres undefined)	2	0	4	2	-1	7	x
C/C(=N\NC(=S)NCCc1ccccc1)c1cccs1	-2	3	-2	2	-3	29*	12
CC1(C)CC(=O)C(C=Nc2ccc(C(=O)c3ccccc3)cc2N=CC2=C(O)CC(C)(C)CC2=O)=C(O)C1	-11	-9	-8	6	4	77*	0
SMILES	PAD4 FP inh	SIAE inh	TCR CD3 inh	PME-1 inh	Fam108B counter	PRMT1 inh	PRMT1 inh conf
O=C(O)c1cc(=S)nc[nH]1	x	2	-5	x	x	39*	60*
COc1ccc(Nc2sc(C(=O)c3ccc(Cl)cc3)c(N)c2C(=O)Nc2ccccc2OC)cc1	0	9	-6	8	3	6	x
Cc1cc(C)n2nc(SCc3ncc(-c4ccccc4)o3)nc2n1	-3	-3	1	1	-2	4	x
C/C=C/C(=O)N1CCC(C(=O)NC2CCCc3ccccc32)CC1 (centres undefined)	x	3	x	x	x	-1	x
Cc1ccccc1-n1c(SCc2c(C)noc2C)nnc1-c1cccnc1	3	1	5	-2	-3	28*	13
O=C(CCS(=O)(=O)c1cc2c(cc1Br)CCN2C(=O)C1CC1)N1CCN(c2ccccn2)CC1	x	-3	x	x	x	-2	x
O=C(NNc1nc2cc3c(cc2s1)OCO3)c1cccc(F)c1	1	-3	-1	3	3	33*	11
O=C(/C=C/c1ccc([N+](=O)[O-])cc1)/C=C/c1ccco1	4	10	1	3	6	40*	60*
C=C(C)c1cccc(C(C)(C)NC(=O)Nc2ccc(OC)nc2)c1	-5	-3	-4	-3	-4	25*	5
N#Cc1c(-c2ccco2)c2c([nH]c1=S)CCCC2	-3	-2	-7	-2	4	59*	25*
CCOC(=O)CC[C@@]1(C(=O)OCC)C[C@@H](CC(=O)N2CCSCC2)C(=O)N2CCCC=C21	x	2	x	x	x	0	x
COc1ccc(S(=O)(=O)N(CC(=O)N2CCN(c3ccccc3)CC2)c2ccccc2)cc1	-1	-2	9	-4	0	-1	x
Cc1ccc(-c2nnc(SCC(=O)N3CCCC3)o2)cc1	-1	0	6	-1	3	0	x
O=C(Nc1ccc(Cl)cc1)C1CCCN1S(=O)(=O)c1cccnc1 (centres undefined)	x	-5	x	x	x	0	x
O=C(CSCC(=O)Nc1ccccc1)N/N=C/c1c(O)ccc2ccccc12	-1	9	7	-1	5	0	x
O=C(N/C(=C\c1ccco1)C(=O)N1CCOCC1)c1ccccc1Cl	-1	-2	-5	1	4	29*	9
C=C(C)[C@@H]1CC2=C(OC)C(CC=C(C)C)(CC=C(C)C)C(=O)C(C(=O)c3ccccc3)=C2O1	x	-3	x	x	x	2	x

Screening data deposited in PubChem BioAssay by The Scripps Research Institute Molecular Screening Center.
